Screening results deposited in PubChem BioAssay by National Center for Advancing Translational Sciences (NCATS).
Only some compounds are listed: those with a hit (about 0.54% of all), similar ones and a draw of the others.
TDP1 inh: inhibitors of human tyrosyl-DNA phosphodiesterase TDP1. AID 485290. hit rate 0.28% among 350,000. recombinant TDP1, AlphaScreen DNA substrate cleavage. Potency, µM (series often up to 130 µM), hits mostly inhibitors; note: nearly all actives have a fitted effect of over 40% in size
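Signal: AlphaScreen proximity between streptavidin donor and anti-FITC acceptor beads on intact substrate. Reaction: Tdp1 1 nM, substrate 15 nM final, 5 min RT after 15 min compound preincubation.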
EPAC2 antagonist: EPAC2 (human) antagonism; EPAC2 GEF exchange of Rap1B-BODIPY-GDP, fluorescence; Q8WZA2; hit rate 0.18% among 360,000; Potency, µM (top dose mostly 114 µM), actives largely listed as inhibitors; note: nearly all actives have a fitted effect of over 45% in size
ERG-DNA inh: blocks human ERG Ets domain binding to DNA. hit rate 0.028% among 370,000. AID 624246. fluorescence polarization, His-ERG Ets domain / labelled DNA. P11308. Potency, µM (titrated, usually from 76.9 µM), most hits filed as inhibitors; active = well fitted inhibition curve with a large enough effect in the polarisation, with a control signal flat; inconclusive = small, poorly fitted or top-dose-only effect, or effect the other way, or a change in a side signal; inactive = no such curve, though single readings can be large or run the other way; the % refers to the polarisation;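 note: polarization taken with two DNA probes labelled with fluorescein and Texas red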
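His-tagged ERG Ets domain (1 uM in the protein solution; 300mM KCl, 50mM Tris-HCl, 1mM EDTA, 1mM DTT, pH 7.5) received compound, then a probe mix of 5 nM fluorescein-DNA and 100nM Texas-615-DNA. Fluorescence polarization was read for both dyes.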
EPAC1 antag: blocks human EPAC1 exchange factor. O95398. EPAC1 GEF assay, Rap1b-BODIPY-GDP exchange fluorescence. Potency, µM (doses to about 115 µM), actives largely listed as inhibitors. hit rate 0.14% among 360,000; note: nearly all actives have a fitted effect of over 50% in size
Target sequence (O95398 whole entry, looked up): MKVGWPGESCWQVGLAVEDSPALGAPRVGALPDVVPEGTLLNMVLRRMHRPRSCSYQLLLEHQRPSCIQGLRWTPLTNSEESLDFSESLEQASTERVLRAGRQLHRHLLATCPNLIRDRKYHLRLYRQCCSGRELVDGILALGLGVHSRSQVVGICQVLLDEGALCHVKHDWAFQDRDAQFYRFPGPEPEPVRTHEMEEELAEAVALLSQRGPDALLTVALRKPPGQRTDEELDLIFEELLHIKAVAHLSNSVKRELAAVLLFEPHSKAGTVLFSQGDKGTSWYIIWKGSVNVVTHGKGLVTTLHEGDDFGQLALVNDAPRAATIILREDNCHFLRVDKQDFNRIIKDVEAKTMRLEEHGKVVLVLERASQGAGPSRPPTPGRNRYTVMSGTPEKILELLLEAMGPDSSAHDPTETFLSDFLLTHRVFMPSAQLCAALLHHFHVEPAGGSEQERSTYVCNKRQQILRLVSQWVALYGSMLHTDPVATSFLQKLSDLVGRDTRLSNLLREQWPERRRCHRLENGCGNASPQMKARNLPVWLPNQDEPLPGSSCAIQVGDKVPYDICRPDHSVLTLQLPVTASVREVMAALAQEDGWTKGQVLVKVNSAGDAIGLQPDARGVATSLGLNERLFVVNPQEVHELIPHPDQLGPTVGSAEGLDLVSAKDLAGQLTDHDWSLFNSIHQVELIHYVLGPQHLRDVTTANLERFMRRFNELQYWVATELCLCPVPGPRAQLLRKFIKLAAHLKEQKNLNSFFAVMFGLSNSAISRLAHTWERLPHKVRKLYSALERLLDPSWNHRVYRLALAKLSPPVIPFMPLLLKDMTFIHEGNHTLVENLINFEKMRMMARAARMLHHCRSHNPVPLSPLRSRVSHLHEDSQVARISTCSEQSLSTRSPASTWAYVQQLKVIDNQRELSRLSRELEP
EPAC2 agonist: activates human EPAC2 exchange factor | EPAC2 activation, biochemical qHTS; response scale: 100% = 6.5 mM cAMP response | Potency, µM (highest dose often 154 µM), most hits filed as activators | hit rate 0.079% among 360,000; note: nearly all actives have a fitted effect of over 50% in size
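Guanine nucleotide exchange by EPAC2 is measured as reduced fluorescence of BODIPY-GDP once it is released from 250 nM Rap1B. Plates are read kinetically for 30 min at room temperature; results are scaled to 6.5 mM cAMP.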
EPAC1 agonist: agonists of human EPAC1; EPAC1 agonist qHTS, biochemical assay; response scale: 100% = response to 6.5 mM cAMP; Potency, µM (top dose mostly 154 µM), actives largely listed as activators; hit rate 0.073% among 360,000; note: nearly all actives have a fitted effect of over 60% in size
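Nucleotide exchange assay: 100 nM EPAC1 with 250 nM Rap1B loaded with BODIPY-GDP and 50 uM GDP, room temperature. Fluorescence (480/540 nm) read every 5 min for 30 min; signal change normalized to 6.5 mM cAMP as full agonist.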
A number is an active result; . = inactive; ? = inconclusive; / = no result given; [ ] = another dose, or the depositor's remark. Unless noted, calls come from the whole dose curve; as a rule, active = well fitted curve in the direction sought with a large enough effect; inconclusive = small, poorly fitted or top-dose-only effect, or another doubt; inactive = no such curve, though single readings can be large; an effect the other way counts as inactive or inconclusive.

SMILES	TDP1 inh	EPAC2 antagonist	ERG-DNA inh	EPAC1 antag	EPAC2 agonist	EPAC1 agonist
Cc1nnc(SCC(=O)NC(=O)NCc2ccco2)n1Cc1ccccc1	50.1µM	.	.	.	.	.
N=C1/C(=C\c2ccc(SCc3ccccc3)o2)C(=O)N=C2SC(CC(=O)N3CCOCC3)=NN12	.	.	.	.	.	.
Cc1nc(S/C(=C/c2ccc(OCc3ccc(C(=O)O)cc3)cc2)C(=O)O)n[nH]1	12.6µM	.	.	?	.	.
O=C(CNC(=O)c1ccccc1)OCC(=O)c1cccc2ccccc12	.	/	/	/	/	/
Cc1ccc(S(=O)(=O)N2CCN(c3nc(-c4cnccn4)nc4ccccc34)CC2)cc1	.	/	/	/	/	/
CC1(Cc2ccc(Cl)cc2)C(=O)Nc2ccc(-c3cccnc3)cc21 (configuration not stated)	/	50.1µM	/	.	.	.
Cc1ccc(CNc2ncnc3ccc(-c4ccc5c(c4)OCO5)cc23)s1	.	/	/	/	/	/
O=C1NC(=O)/C(=C/c2ccc(-c3cc(C(=O)O)ccc3Cl)o2)S1	32µM	?	.	.	.	.
N#Cc1nc(Nc2cccc(F)c2)nc(NC2CCCC2)n1	.	/	/	/	/	/
N=C1/C(=C\c2coc3ccc(O)cc3c2=O)C(=O)N=C2SC=CN12	.	.	.	.	63µM	89µM
COc1cc(C2C=C(c3cccs3)Nc3ncnn32)cc(OC)c1OC (configuration not stated)	.	.	.	.	.	100µM
O=C1CCCC2=C1C(c1ccc(Br)cc1)c1c([nH]c(=S)[nH]c1=O)N2 (configuration not stated)	.	.	.	.	.	.
O=c1cc(CCl)nc2sc3ccccc3n12	50µM	.	.	.	.	.
N=C1/C(=C\c2ccc(-c3cccc(C(=O)O)c3)o2)C(=O)N=C2SC=C(c3ccccc3)N12	50.1µM	.	.	?	.	?
C[C@H]1C(c2cccc(Cl)c2)=NN(c2ccccc2)[C@@H]1CO	40µM	/	/	/	/	/
O=C(O)c1cccc(-n2cccc2C=C2C(=O)c3ccccc3C2=O)c1	/	.	.	.	.	.
COc1ccc2oc(=O)c(/C(N)=N/NC(=O)c3ccncc3)cc2c1	50.1µM	.	.	.	.	.
Cc1cccc(NC(=O)CN2C(=O)N/C(=C\c3ccccc3OCc3ccc(C(=O)O)cc3)C2=O)c1	/	.	.	28µM	.	.
C=CC(C)N1C(=O)S/C(=C\c2ccc(N3CCOCC3)cc2C)C1=O (configuration not stated)	.	.	.	35µM	.	.
Cc1ccc(CNCc2cn[nH]c2-c2ccc(C)cc2)cc1	.	/	/	/	/	/
Cc1nnc(N/N=C/c2ccc(-c3ccc(Br)cc3)o2)n1N	.	.	.	.	.	.
COc1ccccc1NC(=O)c1ccc2ccccc2c1	.	/	/	/	/	/
Cc1ccc(S(=O)(=O)Nc2cc(=O)[nH]c(SCC(=O)Nc3ccccc3Cl)n2)cc1	35.5µM	.	.	.	.	.
Cc1cc(/C=C2/C(=N)N3C(c4ccccc4)=CSC3=NC2=O)c(C)n1-c1ccccc1	.	.	.	.	.	.
O=c1[nH]c(=S)[nH]c2c1C(c1ccc(Br)cc1)c1c([nH]c(=S)[nH]c1=O)O2	/	.	.	35µM	.	.
SMILES	TDP1 inh	EPAC2 antagonist	ERG-DNA inh	EPAC1 antag	EPAC2 agonist	EPAC1 agonist
CCOc1ccc(-c2c(C(=O)N/N=C/c3cccnc3)nnn2-c2nonc2N)cc1	50.1µM	.	.	.	.	.
O=C(OCCCOC(=O)c1ccccc1O)c1ccccc1O	18µM	/	/	/	/	/
CCOC(=O)C(C)Sc1ncnc2c1nnn2-c1ccc(F)cc1 (configuration not stated)	.	20µM	.	.	.	.
O=C1OC(c2ccc3ccccc3c2O)(c2ccc3ccccc3c2O)c2ccccc21	/	.	.	56µM	.	.
COc1ccc(-c2nn3c(-c4cc(-c5ccccc5)n[nH]4)nnc3s2)cc1OC	.	/	/	/	/	/
COc1cccc(C2c3c(ncn(-c4cccnc4)c3=N)Oc3ccc4ccccc4c32)c1 (configuration not stated)	.	/	/	/	/	/
CCCN1C(=O)c2ccccc2NC1c1ccc(OC)c(CSc2ccccn2)c1 (configuration not stated)	.	14µM	.	?	.	.
Clc1ccc(C2Nc3cccc4cccc(c34)N2)c(Cl)c1	/	10µM	.	.	.	.
O=C(Nc1ccc(-n2nncc2-c2ccco2)cc1)c1cccc(F)c1	.	.	.	.	.	.
CC[C@H](C)[C@H](N)C(=O)N[C@H]1CCC(=O)NCC(C(=O)N[C@@H](Cc2ccc(O)cc2)C(=O)N[C@@H](CCCNC(=N)N)C(=O)N[C@@H](CC(C)C)C(=O)N[C@@H](CCCNC(=N)N)C(=O)N[C@@H](Cc2ccc(O)cc2)C(N)=O)NC(=O)[C@@H]2CCCN2C(=O)[C@@H](NC(=O)[C@@H](N)[C@@H](C)CC)CCC(=O)NCC(C(=O)N[C@@H](Cc2ccc(O)cc2)C(=O)N[C@@H](CCCNC(=N)N)C(=O)N[C@@H](CC(C)C)C(=O)N[C@@H](CCCNC(=N)N)C(=O)N[C@@H](Cc2ccc(O)cc2)C(N)=O)NC(=O)[C@@H]2CCCN2C1=O (some centres not stated)	.	/	/	/	/	/
O=C1c2ccccc2C(=O)N1Cc1ccco1	.	.	.	.	.	.
O=C(O)c1ccc(-n2cccc2/C=N\NC(=O)c2cc3cc(Br)ccc3o2)cc1	1.1µM	.	.	?	.	.
O=C(OCC#CCSc1nnc(-c2cccc3ccccc23)o1)c1ccc(SC(F)(F)F)cc1	.	/	/	/	/	/
CCOc1cccc(C2C=C(c3ccc4c(c3)OCO4)NC(c3cccc(Br)c3)N2)c1O (configuration not stated)	.	/	/	/	/	/
CCC(=O)NC(c1ccco1)c1cc([N+](=O)[O-])c2cccnc2c1O (configuration not stated)	.	/	/	/	/	/
COc1ccc(NC(=O)CN(C)C(=O)c2cc3c(s2)CCC3)cc1	1.26µM	.	.	?	.	.
COc1cnc(-c2ccccn2)nc1Oc1c(C)cccc1C	.	14.1µM	.	.	.	.
CCCCc1nc(SCCOC)c2c(=O)n(C)c(=O)n(C)c2n1	.	18µM	.	.	.	.
CONC(=O)C[C@@H](C#N)NC(=O)[C@@H]1CCCN1C(=O)[C@@H](NC(=O)c1ccc(N)c(Cl)c1)C(C)(C)C	.	/	/	/	/	/
CC(=Nc1ccccc1N)c1c(C)cc(=O)n(O)c1O	.	/	/	/	/	/
CN(CCO)c1ccc(C=NNc2ccc([N+](=O)[O-])cc2S(=O)(=O)Nc2ccccc2C(=O)O)cc1	.	?	.	50.1µM	.	.
Cc1cnc(C(=O)OCc2nc3ccsc3c(=O)[nH]2)cn1	14.1µM	.	.	?	.	.
Nc1ccc2cc3[nH]c4cc(N)ccc4c3nc2c1	/	.	/	.	56.2µM	89.1µM
COc1cc(OC)c(-c2c3cc(O)c(=O)cc-3oc3cc(O)c(O)cc23)cc1OC	.	.	.	.	112µM	100µM
O=C(O)C1Cc2ccccc2CN1C(=O)COc1ccc(Br)cc1 (configuration not stated)	22.4µM	.	.	.	.	.
COc1ccc(N)c2c1C(=O)c1ccccc1C2=O	.	.	?	.	.	.
CC(C)(C)OC(=O)N1CCN(c2nc(-c3cccs3)nc3ccccc23)CC1	.	/	/	/	/	/
N#C/C(=C\c1ccc(OCc2ccc(C(=O)O)cc2)cc1)C(=O)NCc1ccccc1	/	.	.	?	.	.
